The values that follow come from PubChem BioAssay AID2732 (Emory University Molecular Libraries Screening Center, 2010).

Out of some 220,000 compounds screened, about 8,200 (3.7%) were called active. The full list was thinned out, with actives kept by preference. Unmarked numbers belong to inactive results.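 Rule for the calls: active = compounds that reduced the stress-induced luciferase reporter signal by more than about 70% of percent inhibition (limit read from the data); inactive = the rest.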

The nature of this test: blockers of ER-stress CHOP reporter expression – cell-based, unfolded protein response, luciferase reporter, primary screen (AID 2732).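 Note: 0% = tunicamycin plus vehicle and 100% = wells without tunicamycin.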 Conditions: CHO-K1 CHOP-promoter luciferase, tunicamycin-induced, 15-18 h; at 10 µM; hits give high values. For orientation: In a reporter assay the amount or activity of a reporter protein is the signal.
As usually defined, the inhibition is the drop in the measured response relative to a control, in per cent. Take `Cc1ccc(OC(=O)c2c(C)nn(-c3ccccc3)c2C)cc1`: the inhibition was 5.12%. Then `CCOC(=O)c1c(NC(=S)NC)sc2c1CCCC2`, with 14.4%. Then `COc1ccc(-n2c(SCC(=O)Nc3sc4c(c3C#N)CCCC4)nnc2-c2ccc(O)cc2)cc1`, with 106% (active). The result for `COc1ccc(Cl)cc1S(=O)(=O)N1CCC(O)(c2ccc(Cl)cc2)CC1` reads 19.7%; that for `COc1ccc(CCNC(=O)C(=O)Nc2ccc3nc4n(c(=O)c3c2)CCCCC4)cc1OC`, 8.36%.

On to `COc1ccc2cc1Oc1ccc(cc1)C[C@H]1c3cc(c(OC)cc3CCN1C)Oc1c(O)c(OC)cc3c1[C@H](C2)N(C)CC3`, for which the inhibition was -41.5%.

As for `CCCC(=O)Nc1ccc(C(=O)NCCCn2ccnc2)cc1`, the inhibition is 73.7% (active). As for `Cc1ccc(C(=O)Nc2nc(N)n(-c3ccccc3)n2)cc1`, the inhibition is 12.8%. The result for `O=C(Nc1ccc(Cl)cc1)Nc1ccc(C(=O)N2CCOCC2)cc1` reads 33.4%; that for `O=C(Nc1cccc(S(=O)(=O)NC2=NCCC2)c1)C1CCCCC1`, 3.64%; that for `Cc1ccc(OCC(=O)Nc2ccc(-c3nc4ncccc4o3)cc2)cc1`, -4.24%. Turning to `Cc1cccc(C)c1NC(=O)CSc1ccc([N+](=O)[O-])cn1`, the inhibition was -10.4%. The result for `Cc1cccc(NC(=O)c2ccc([N+](=O)[O-])o2)c1` reads -27%; that for `CCCc1nc(-c2cc3cc(C)ccc3[nH]c2=O)no1`, 14.6%. With `Cn1nccc1NC(=O)Nc1ccc(OC(F)(F)F)cc1`, the inhibition is 0.64%. Regarding `O=S(=O)([N-]c1nc2ccccc2nc1-[n+]1ccc(Cc2ccccc2)cc1)c1ccc(Br)s1`, the inhibition is 21.4%.

In the case of `C/C(=N/NC(=O)c1ccn(C)n1)c1ccncc1`, the inhibition was 12.5%. Regarding `CCOC(=O)/C=C/CN(C(=O)OC(C)(C)C)S(=O)(=O)N1CC=CC1`, the inhibition is 0.06%.

Consider `C/C(=N\OC(=O)c1ccccc1)c1c(C)nc2cc(C)ccn12`, for which the inhibition is 15.7%. With `Oc1c(CN2CCN(c3ccc(F)cc3)CC2)cc(Cl)c2cccnc12`, the inhibition was 92% (active). Then `O=C(Cc1c(F)cccc1Cl)Nc1ncc([N+](=O)[O-])s1`, with 9.25%. The result for `CCN(CC)CCn1cnc2c1c(=O)n(CCOC(=O)c1cc(OC)c(OC)c(OC)c1)c(=O)n2C` reads -3.64%; that for `CCOC(=O)C1CCN(C(=O)Nc2ccc(C)c(Cl)c2)CC1`, 1.94%; that for `O=C(C[n+]1cc(-c2ccc(Cl)c(Cl)c2)n2c1CCC2)c1cccs1`, -8.35%.

For the compound `Oc1cccc(C2c3[nH]c4ccccc4c3CCN2Cc2cnn(-c3ccccc3)c2)c1` (stereo unspecified), the inhibition was 106% (active). With `COc1ccc(C(=O)Nc2ccccc2C(=O)N/N=C/c2ccc(O)c(OC)c2)cc1`, the inhibition is 88.8% (active). Then `Cc1ccc(-c2c[n+](CC(=O)Nc3ccccc3)c3n2CCC3)cc1`, with 16.6%. `CS(=O)(=O)c1ccc2nnn(OCC(=O)Nc3cccc(C#N)c3)c2c1`: the inhibition was 7.09%. Then `CCN(CC)C(=O)CC(c1ccc2c(c1)OCO2)c1c(OC)cc(OC)c2c(-c3ccccc3)cc(=O)oc12` (stereo unspecified), with 9.26%; and `COCc1cc(=O)[nH]c(SC)n1`, with -4.77%.

For `NC(N)=N/N=C/c1ccc(OCc2ccc(Cl)cc2Cl)cc1`, the inhibition was 108% (active).

Take `Cc1cccc(Cn2c(SCCO)nc3c2c(=O)n(C)c(=O)n3C)c1`: the inhibition is 16.8%. Then `CCCc1nc2ccccc2c(C(=O)OCc2nnc(-c3cc(OC)c(OC)c(OC)c3)o2)c1CC`, with 58%. The result for `O=S(=O)(Nc1ccc(Cl)cn1)c1cnc(Cl)c(Br)c1` reads 9.6%; that for `CCCSc1nc2c(c(=O)n(C)c(=O)n2C)n1Cc1ccc(C)cc1`, 77.2% (active). Turning to `CCSc1nc(C)nc2c1oc1ccccc12`, the inhibition was 97.9% (active). Then `COc1ccc(C2CC(c3ccccc3)=NN2C(=O)c2ccc(Cl)c([N+](=O)[O-])c2)cc1` (stereo unspecified), with -21.3%; and `CC12CCC(C(=O)N3CCN(c4ncccn4)CC3)(c3nc4ccccc4nc31)C2(C)C` (stereo unspecified), with 81.3% (active). With `C=C(C)CNC(=S)Nc1ccc(S(=O)(=O)Nc2cnc3ccccc3n2)cc1`, the inhibition is 11.6%. As to `N/C(=N\OC(=O)Nc1ccc(Cl)c(Cl)c1)c1ncc(C(F)(F)F)cc1Cl`, the inhibition was 87.9% (active). The result for `O=[N+]([O-])c1ccc(N=Cc2c(O)ccc3ccccc23)cc1` reads 28.1%. The result for `CN1CCN(C2=NCCO2)CC1` reads 2.43%; that for `N#CC1=C(N)Oc2c(ccc3cccnc23)C1c1ccncc1` (stereo unspecified), -1.42%; that for `COC(=O)c1ccccc1N=Nc1c(C)[nH][nH]c1=O`, 14.2%.

`Oc1ccc(-c2nnc(Nc3ccccc3)c3ccccc23)cc1`: the inhibition was 34.9%. Then `CSc1nc(C)nc2c1c(=O)n(C)c(=O)n2C`, with 11.2%. As to `COc1ccc2oc(N)c(C=O)c(=O)c2c1`, the inhibition was 13.1%.

For `CC#CC[N+](C)(C)CCCCCC`, the inhibition was -9.84%. The result for `NC(=O)C1CCN(Cc2nc3c(Br)cc(Br)cc3c(=O)[nH]2)CC1` reads 13.6%. Then `Cc1nc2ccccc2cc1O`, with -6.19%. `O=C(Nc1ccc(C(=O)O)cc1)/C(=C/c1ccc([N+](=O)[O-])cc1)NC(=O)c1ccccc1`: the inhibition is -5.43%. As for `CCn1c2ccccc2c2cc(CC(N)=O)ccc21`, the inhibition was 17.4%. Then `O=C(NCc1ccc(F)cc1)C1CCC(CNc2c(N3CCOCC3)c(=O)c2=O)CC1` (stereo unspecified), with -4.35%; and `O=C(Nc1ccc(Cl)cc1)OCc1cc(-c2ccccc2)on1`, with 89.7% (active). Then `CCCNC(=O)c1c(N)n(-c2ccc(S(N)(=O)=O)cc2)c2nc3ccccc3nc12`, with -1.19%; and `Cc1ccc(NC(=O)C/C(N)=N/O)cc1Cl`, with 1.88%. As to `CCCSc1ncccc1C(=O)O`, the inhibition was -2.65%. Then `O=C(CCN1C(=O)c2ccccc2C1=O)NCCCn1ccnc1`, with -1.9%; and `COc1ccc(-c2noc(-c3cccc(OC)c3OC)n2)cc1OC`, with 19%; and `COC(=O)c1scc(C)c1NC(=O)CSc1ccc(Cl)cc1`, with 16.3%. The result for `CCNS(=O)(=O)c1ccc(NC(=O)Nc2cccc(C(F)(F)F)c2)cc1` reads 87.4% (active); that for `Cc1ccc(SCC(=O)Nc2ncc(C)s2)cc1`, 4.03%. As for `O=C(O)c1ccccc1C(=O)Nc1ccccc1[N+](=O)[O-]`, the inhibition was -7.32%.

As to `CCN(CC)C(=O)c1sc(NC(=O)c2ccco2)c(C#N)c1C`, the inhibition is -5.34%. Then `CN(C)S(=O)(=O)c1ccc(C(=O)NCC(C)(C)N2CCOCC2)cc1`, with -18.3%; and `O=C(O)c1ccccc1OCc1ccccc1Cl`, with -5.39%; and `O=C(NCCCn1ccnc1)C(=O)NCC1OCCN1S(=O)(=O)c1cc(F)ccc1F` (stereo unspecified), with 19.4%. The result for `FC(F)(F)c1cc(-c2ccco2)nc(N2CCOCC2)n1` reads 101% (active); that for `Cc1ccc(Cl)c(OCC(=O)NN2CCN(C)CC2)c1`, 5.66%; that for `O=C1CCC(=O)N(O)CCCCCNC(=O)CCC(=O)N(O)CCCCCNC(=O)CCC(=O)N(O)CCCCCN1`, 3.7%.

As for `C=CCn1c(C)cc(C2=NNC(=NCC)SC2)c1C`, the inhibition is 105% (active).

Take `O=c1[nH]n(-c2cccc(Cl)c2)c2ncccc12`: the inhibition is 9.34%. Then `Cc1nnsc1C(=O)N/N=C/c1ccccc1Cl`, with -17.2%. Then `O=C(/C(=C/c1cccc(Cl)c1)c1nc2ccccc2[nH]1)c1ccccc1`, with 92.6% (active); and `Cc1nc(C)c(C(=O)N(c2ccc(C)c(C)c2)C(C(=O)NCc2ccco2)c2ccccc2)s1` (stereo unspecified), with -35.7%; and `O=C(COc1ccc(Cl)cc1)N1CCN(c2cccc(C(F)(F)F)c2)CC1`, with 86.3% (active). The result for `O=C(NCc1ccco1)C1CCCN1S(=O)(=O)c1ccccc1C(F)(F)F` (stereo unspecified) reads 14.3%; that for `Nc1ccccc1Sc1ccc(C(F)(F)F)cc1[N+](=O)[O-]`, -6.84%.

As to `O=C1NC(Nc2nc3ccccc3s2)(C(F)(F)F)C(=O)N1C1CCCCC1` (stereo unspecified), the inhibition is 78.6% (active). For the compound `CC1CN(c2nc(Nc3ccccc3)nc(N)c2[N+](=O)[O-])CC(C)O1` (stereo unspecified), the inhibition is 9.58%. The result for `COc1cccc(NS(=O)(=O)c2ccc3[nH]cc(C(=O)NCCCOC(C)C)c(=O)c3c2)c1` reads -0.02%; that for `CC(=O)NC(=S)Nc1ccc(NC(=S)NC(=O)c2ccc([N+](=O)[O-])cc2)cc1`, -4.53%. Consider `COc1cc(NC(=O)c2cncc(-c3ccc(C#N)cc3)c2)cc(C(=O)Nc2cccc(C(F)(F)F)c2)c1`, for which the inhibition was 22.1%. In the case of `CCOc1cc2c(Cl)ncnc2c(OCC)c1OCC`, the inhibition was 23.1%. Turning to `COc1ccc(C(=O)Nc2ncc3c(n2)-c2ccccc2CC3)cc1`, the inhibition is -1.8%.

On to `CC1CC2C3CCC4=CC(=O)C=C[C@]4(C)[C@@]3(F)[C@@H](O)C[C@]2(C)[C@@]1(O)C(=O)CO` (stereo partly specified), for which the inhibition is 4.18%. Then `O=C(NC(=O)c1cc(OCC(F)(F)F)ccc1OCC(F)(F)F)Nc1ccccc1`, with 6.78%; and `CCc1cc(C(=O)OC)c(NC(=O)CC2Sc3ccc(C(F)(F)F)cc3NC2=O)s1` (stereo unspecified), with 72.2% (active); and `COC(=O)Cc1ccc(Oc2ncc(C(F)(F)F)cc2Cl)cc1`, with 29.9%. The result for `Cn1cccc1/C=C1\SC(=S)N(NC(=O)c2ccc(Cl)cc2)C1=O` reads 20.4%; that for `O=C(Nc1nc2ccc(S(=O)(=O)N3CCCC3)cc2s1)C1CCCO1` (stereo unspecified), 9.58%. Then `Cc1cc(C(=O)N2CCC(C(=O)O)CC2)c(C(F)(F)F)o1`, with 1.47%; and `O=C(Oc1ccccc1)c1ccc2nccnc2c1`, with -6.68%.

For the compound `CCCCCn1c(SCCC(C)C)nc2c1c(=O)[nH]c(=O)n2C`, the inhibition was 97.9% (active). The result for `O=S(=O)(c1ccc(Cl)cc1)N1CCCN(c2ccc(C(F)(F)F)cn2)CC1` reads 21.2%; that for `CCc1ccnc(NS(=O)(=O)c2ccc3c(c2)OCCO3)c1`, 16.7%.
